Results taken from PubChem BioAssay AID463173 (ICCB-Longwood Screening Facility, Harvard Medical School, 2010).
Out of some 52,000 compounds screened, about 1,700 (3.3%) were called active. No stated cut-off is given here; in the data, active means survival mostly below about 52% (no sharp cut-off); inactive means mostly above about 56%. For the sample, actives were picked, then their nearest neighbours and some compounds at random.

Tested on: Wild type
Assay: S. aureus survival, RN4220 and DeltatarO strains – OD600, teichoic acid synthesis inhibitors, primary screen (AID 463173)
Conditions: S. aureus RN4220 wild type/DeltatarO growth, OD600, 18 h, hits give low values, screened at 18.75 µg/mL (by protocol)

Structure (SMILES)	survival
COc1ccc(C2C=C(c3ccc(Cl)cc3)Nc3nc(-c4ccc(Cl)cc4)nn32)cc1 (centres undefined)	88% (inactive)
COc1cc(NC(=O)CSc2ncc3c(n2)-c2ccc(Cl)cc2N(Cc2ccccc2)S3(=O)=O)cc(OC)c1	65% (inactive)
CC(C)c1ccc(NC(=O)c2cc3c(=O)oc4ccccc4c3s2)cc1	87% (inactive)
Cc1cccc(-c2nc(CSCC(=O)NCCc3ccc(Cl)cc3)c(C)o2)c1	-3% (active)
CCOc1ccc(CNC(=O)CCS(=O)(=O)c2cc3c4c(c2)CCN4C(=O)CC3)cc1	71% (inactive)
COc1cc(C(=O)Nc2ccc(OCc3cc(=O)n4ccc(C)cc4n3)cc2)cc(OC)c1OC	0% (active)
CCN(CC)S(=O)(=O)c1ccc(S(=O)(=O)NCc2ccc3c(c2)OCO3)cc1	108% (inactive)
CCn1c2c(c(=O)n3ncc(C(=O)Nc4ccc(C(=O)OC)cc4)c13)CN(Cc1ccc(OC)cc1)CC2	55% (inactive)
CC(C)c1cc(-c2nc(-c3ccccc3)no2)n[nH]1	71% (inactive)
CN(C)c1ccc(/C=C/c2nc(-c3ccccc3O)n(-c3ccccc3)n2)cc1	46% (inactive)
O=S(=O)(NCCc1cn2ccsc2n1)c1ccc(Cl)cc1	129% (inactive)
CCN(C(=O)c1cc2c(s1)-c1c(C)cccc1OC2)c1cc(C)ccc1C	11% (active)
O=C(CC1N=C2c3ccccc3N=C(SCC(=O)Nc3cccc(Cl)c3)N2C1=O)NCc1cccs1 (centres undefined)	82% (inactive)
COc1ccc(NC(=O)CN2C(=O)CC(c3ccc(C)c(C)c3)=Nc3ccccc32)cc1OC	76% (inactive)
Cc1nnc(NC(=O)CSc2nccn2Cc2ccc(F)cc2)s1	-2% (active)
Cc1nn(-c2ccccc2)c(-n2cccc2)c1C(=O)NCCc1ccc(Cl)cc1	2% (active)
CCOc1cccc(C(=O)Nc2ccc(-c3nc4cc(C)cc(C)c4o3)cc2)c1	82% (inactive)
Cc1ccc2nc(N(CCCN(C)C)C(=O)c3ccco3)sc2c1	72% (inactive)
CCOC(=O)c1cc(S(=O)(=O)N2CCN(c3ccccc3F)CC2)[nH]n1	-6% (active)
Cc1ccc2nc(-c3ccccc3O)c(Nc3ccccc3C)n2c1	79% (inactive)
CCOC(=O)c1c(Nc2cccc(C(=O)OC)c2)nnc(-c2ccccc2)c1-c1ccccc1	19% (inactive)
O=C(Nc1ccccc1C(=O)OCc1cc(=O)n2ccsc2n1)c1ccccc1Cl	75% (inactive)
COc1cc(NC(=O)CC2C(=O)N(c3cccc(C)c3)C(=O)N2Cc2cccs2)cc(OC)c1 (centres undefined)	53% (inactive)

Structure (SMILES)	survival
COC(=O)c1ccc([C@@H]2Nc3c(OC)ccc(C)c3[C@@H]3C=CC[C@@H]32)cc1	77% (inactive)
CC(C)NC(=O)c1nc2ccccc2s1	120% (inactive)
COC(=O)c1ccc(-n2nnc(-c3nsc(NC(=O)c4ccc(Cl)cc4)n3)c2C)cc1	79% (inactive)
Cc1cccc(NC(=O)c2sc3cccc(Cl)c3c2Cl)c1	6% (active)
Cc1cccc(C(=O)Nc2nnc(S(=O)(=O)N(C)Cc3ccccc3)s2)c1	29% (inactive)
Cc1cc(=O)n(Cc2cccc(Cl)c2)c2c1c(C)nn2C	66% (inactive)
Cc1ccc(S(=O)(=O)C(=O)Nc2cccc3nsnc23)cc1	93% (inactive)
Cc1[nH]c2ccccc2c1SCCNC(=O)c1ccc(F)cc1	64% (inactive)
CCOC(=O)c1cnc2c(C)c(Cl)ccc2c1Nc1ccc(C)cc1C	140% (inactive)
Cc1ccc(-c2cc3c(n2-c2ccc(C)cc2)CC(C)(C)CC3=O)cc1	69% (inactive)
COc1ccc2c(C)cc(SCC(=O)Nc3nsc(-c4ccc(C(C)(C)C)cc4)n3)nc2c1	5% (active)
Fc1ccccc1Cn1c(-c2ccccc2)nc2ccccc21	1% (active)
COc1ccc2c(c1)-c1nc(NC(=O)c3cc(Cl)ccc3OC)sc1CC2	74% (inactive)
CCOc1ccc(N(CC(=O)Nc2ccccc2)S(C)(=O)=O)cc1	110% (inactive)
O=C1CCCc2cc(S(=O)(=O)NCC3CCC(C(=O)NCc4ccc(F)cc4)CC3)ccc2N1 (centres undefined)	93% (inactive)
CCOc1ccc(-c2nnc(SCC(=O)c3ccc(Br)cc3)n2-c2ccccc2)cc1	92% (inactive)
O=C(CCn1cnc2ccccc2c1=O)NCc1ccccc1Cl	98% (inactive)
Clc1ccccc1CSc1nnc(C2CCNCC2)o1	95% (inactive)
CN(Cc1ccccc1)C(=O)Cn1c(=O)c2cccn2c2ccc(F)cc21	81% (inactive)
CCOc1ccc(-c2c(C)nn3c(C)c(C(=O)NC(C)c4ccccc4)cnc23)cc1OCC (centres undefined)	75% (inactive)
Cc1ccc2nc(N3CCN(c4ccccc4F)CC3)c3nnnn3c2c1	76% (inactive)
CC1CCc2c(sc(NC(=O)CCCOc3ccccc3)c2C(N)=O)C1 (centres undefined)	91% (inactive)
CCCCNc1nc2c(c(=O)n(Cc3ccc(Cl)cc3)c(=O)n2C)n1C	70% (inactive)

Structure (SMILES)	survival
Cc1coc2c(C)c3oc(=O)c(CC(=O)NCCc4ccc(Cl)cc4)c(C)c3cc12	99% (inactive)
Cc1cc2ccccc2n1-c1ccc(C(=O)N2CCC(C(=O)NCc3ccccc3Cl)CC2)s1	60% (inactive)
CC(C)(C)OC(=O)N1CCC2(CC1)C(C#N)=C(N)OC1=C2C(=O)CCC1	104% (inactive)
Cc1ccc(C)c(C(=O)COC(=O)CCCC(=O)Nc2cc(C(F)(F)F)ccc2Cl)c1	45% (inactive)
COc1nc(-c2ccccc2)ccc1-c1noc(-c2ccccc2Br)n1	-2% (active)
COc1ccc(-c2cc(C(F)(F)F)nc(SCC(=O)NCCc3ccccc3)n2)cc1	140% (inactive)
O=C(O)CCc1ccc(-c2ccccc2)n1Cc1ccco1	103% (inactive)
CC(C)N(C(=O)Cn1nnc2ccccc21)C(C(=O)NCc1ccco1)c1ccccc1 (centres undefined)	101% (inactive)
CN(CC(=O)NCc1ccc(Cl)cc1)S(=O)(=O)c1ccc2c(c1)c(=O)n(C)c(=O)n2C	81% (inactive)
O=C(Nc1cccc(NC(=O)C2CCCO2)c1)c1ccco1 (centres undefined)	102% (inactive)
CCc1ccc(C2=C(C)C(N3CCC(C(=O)NCc4ccccc4)CC3)=NS2(=O)=O)cc1	67% (inactive)
CCCn1c(N2CCN(Cc3ccc(Cl)cc3)CC2)nc2ccccc21	123% (inactive)
O=C(COCc1cc(-c2ccco2)on1)Nc1cccc(O)c1	73% (inactive)
CCCCN1CC(c2nc3ccccc3n2CCCCOc2ccc(C)cc2C)CC1=O (centres undefined)	-5% (active)
COc1ccc(C)cc1NC(=O)c1nnn(CC(=O)Nc2c(C)cccc2C)c1N	74% (inactive)
CCc1ccc(NC(=O)CC2C(=O)OCCN2CC)cc1 (centres undefined)	-15% (active)
COc1ccc(NC(=O)c2csc3c2CCCCC3)cc1	72% (inactive)
COc1ccc(-c2nc3c4ccccc4n(CC(=O)N4CCN(c5ccccc5F)CC4)c(=O)n3n2)cc1	91% (inactive)
CCCCNC(=O)c1sc2ncccc2c1-n1cccc1	47% (inactive)
COc1ccc(CNC(=O)CCc2c(C)c3cc4c(C)coc4c(C)c3oc2=O)cc1OC	82% (inactive)
Cc1ccc(-n2ncc(C(=O)N3CCN(Cc4ccccc4)CC3)c2C2CCN(C(=O)OC(C)(C)C)CC2)cc1	124% (inactive)
C=Cc1ccc(Cn2c(C(=O)O)c(CNCc3ccc(F)cc3)c3ccc(C)cc32)cc1	68% (inactive)
COc1ccc(NC(=O)CN(c2ccc(C)cc2)S(=O)(=O)c2cccs2)cc1	84% (inactive)

Structure (SMILES)	survival
Cc1ccc(-c2nc(CS(=O)CC(=O)N3CCN(c4cccc(Cl)c4)CC3)c(C)o2)cc1 (centres undefined)	5% (active)
CCc1ccc(S(=O)(=O)c2cnc3ccc(OC)cc3c2N2CCCC(C)C2)cc1 (centres undefined)	2% (active)
COc1ccccc1-c1c(C)nn2c(N3CCN(c4ccccc4)CC3)cc(C)nc12	70% (inactive)
CCN(CC)C(=O)CSc1nc2ccccc2c(=O)n1CC	107% (inactive)
Cn1c(COc2ccccc2C(C)(C)C)nc2ccccc21	-17% (active)
COc1cccc(Nc2sc(C(=O)c3ccc(F)cc3)c(N)c2C(=O)NCc2ccc(C)cc2)c1	63% (inactive)
CCCCN(C)CCCNC(=O)c1cc(-c2ccc(Br)s2)nc2ccccc12	26% (active)
Cc1ccc2c(c1)N(C(=O)Nc1cccc(C)c1C)CCO2	89% (inactive)
COc1ccc(CNC(=O)c2cnn(-c3ccc(OC)cc3)c2C2CCN(C(=O)OC(C)(C)C)CC2)cc1	76% (inactive)
Cc1ccc(CNC(=O)C(CC(C)C)N2Cc3ccccc3C2=O)cc1 (centres undefined)	136% (inactive)
CCOC(=O)c1cccc2c1N[C@@H](c1ccc(F)cc1)[C@H]1CC=C[C@@H]21	12% (active)
O=C(NCCCN1CCN(c2ccc(F)cc2)CC1)Nc1ccc(Cl)cc1	64% (inactive)
Cc1sc(NC(=O)COc2ccc(C(C)(C)C)cc2)c(C(=O)OC(C)C)c1C	10% (active)
O=C(CSc1nc2ccccc2o1)NC1CC1	86% (inactive)
CCCOc1ccccc1C(=O)N1CCC(c2nc3ccccc3s2)CC1	68% (inactive)
CCc1cccc(C)c1NS(=O)(=O)c1ccc(-n2cccn2)cc1	128% (inactive)
CCOC(=O)C1CCCN(c2c(C(=O)c3ccc(OCC)cc3)cnc3ccccc23)C1 (centres undefined)	0% (active)
Cn1c(=O)c2c(nc(NCCc3ccccc3)n2Cc2ccc(Cl)cc2)n(C)c1=O	74% (inactive)
CCC(=O)N1CCc2cc(S(=O)(=O)NC(Cc3ccccc3)C(=O)NCc3ccc(F)cc3)ccc21 (centres undefined)	83% (inactive)
CC1=Nc2cc(C(=O)N3CCCCC3)ccc2Sc2ccc(C)cc21	3% (active)
